Data: PubChem BioAssay (NCATS)
Results filed as inconclusive are left out. A call without a number means that no potency is given here. The source made the active and inactive calls. Calls follow the shape of the full dose curve.

The molecules below were run against Atrial natriuretic peptide receptor 1 (Homo sapiens) (UniProt P16066) (assay: Natriuretic polypeptide receptor (hNpr1) antagonism - Pilot screen (AID 1347049;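 also: agonist-evoked cGMP luminescence read 20 min after hNppA addition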)). Details: hNpr1 cells, antagonist mode cGMP read-out; series mostly up to 57.5 µM.
Atrial natriuretic peptide receptor 1 (Homo sapiens), sequence (P16066 whole entry, looked up): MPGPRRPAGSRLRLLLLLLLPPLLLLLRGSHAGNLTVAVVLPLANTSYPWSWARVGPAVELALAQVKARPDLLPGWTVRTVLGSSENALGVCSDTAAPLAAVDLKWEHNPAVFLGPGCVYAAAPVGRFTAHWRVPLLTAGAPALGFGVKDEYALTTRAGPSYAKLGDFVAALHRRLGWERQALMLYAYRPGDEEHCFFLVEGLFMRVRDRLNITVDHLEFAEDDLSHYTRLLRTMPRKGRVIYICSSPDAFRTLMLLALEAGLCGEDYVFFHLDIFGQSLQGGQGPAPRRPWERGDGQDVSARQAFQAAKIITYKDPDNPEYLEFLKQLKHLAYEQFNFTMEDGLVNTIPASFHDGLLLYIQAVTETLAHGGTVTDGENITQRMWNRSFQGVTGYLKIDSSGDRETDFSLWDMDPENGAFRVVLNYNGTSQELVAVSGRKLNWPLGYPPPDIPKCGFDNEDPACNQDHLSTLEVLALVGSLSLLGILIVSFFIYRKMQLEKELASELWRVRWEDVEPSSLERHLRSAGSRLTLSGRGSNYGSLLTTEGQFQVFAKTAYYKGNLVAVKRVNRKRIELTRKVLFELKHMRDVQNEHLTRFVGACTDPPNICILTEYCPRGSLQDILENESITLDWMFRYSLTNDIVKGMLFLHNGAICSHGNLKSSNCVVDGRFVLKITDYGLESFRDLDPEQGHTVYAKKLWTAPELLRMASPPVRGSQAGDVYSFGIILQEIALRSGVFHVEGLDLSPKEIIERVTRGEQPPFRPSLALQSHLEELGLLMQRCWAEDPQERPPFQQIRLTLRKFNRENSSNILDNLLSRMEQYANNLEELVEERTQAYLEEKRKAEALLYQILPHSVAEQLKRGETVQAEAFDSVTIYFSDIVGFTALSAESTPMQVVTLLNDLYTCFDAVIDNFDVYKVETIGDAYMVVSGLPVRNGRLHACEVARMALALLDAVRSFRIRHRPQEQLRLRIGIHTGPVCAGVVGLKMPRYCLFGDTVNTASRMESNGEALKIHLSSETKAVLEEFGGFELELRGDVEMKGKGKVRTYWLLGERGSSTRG
How it was run: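 HEK293 cells co-expressing hNpr1 and the GloSensor pGS-40F cGMP luciferase sensor were preloaded with 2% GloSensor reagent for 2 h. Compounds were added for 30 min at room temperature, then cells were stimulated with 0.1 nM hNppA for 20 min before luminescence readout.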
C=CC(C)=C[C@@]1(C)SC(=O)C(C)=C1O was tested, and the Potency was “inactive”.
With CNC(=O)[C@H]1O[C@@H](n2cnc3c(NCc4cccc(I)c4)ncnc32)[C@H](O)[C@@H]1O the Potency was “inactive”.
In the case of CCCCCCCC/C=C\CCCCCCCC(=O)NCCO, the Potency is reported as “inactive”.
In the case of COC(=O)c1c(C)[nH]c(C)c1C(=O)c1ccccc1Cc1ccccc1, the Potency is reported as “inactive”.
With CC(C)NC[C@@H](O)c1ccc(O)c(O)c1 the Potency was “inactive”.
For NCCCCCCCCCCN, the Potency was “inactive”.
In the case of CC(C)(C=O)Cc1cc(C(C)(C)C)c(O)c(C(C)(C)C)c1, the Potency is reported as “inactive”.
In the case of COc1cccc(C(=O)NCCN2CCN(c3ccc(Cl)cc3)CC2)c1, the Potency is reported as “inactive”.
NC(=O)C1=CN(C2OC(COP(=O)(O)OP(=O)(O)OC[C@H]3O[C@@H](n4cnc5c(N)ncnc54)[C@H](OP(=O)(O)O)[C@@H]3O)C(O)C2O)C=CC1 (stereo partly drawn) was tested, and the Potency was “inactive”.
C=C[C@@H]1CN2CC[C@@H]1C[C@H]2[C@H](O)c1ccnc2ccc(OC)cc12 was tested, and the Potency was “inactive”.
In the case of CO/S(=N\S(=O)(=O)c1ccc(Cl)cc1)c1ccc([N+](=O)[O-])cc1 (stereo not drawn), the Potency is reported as “inactive”.
For COc1cc(SC)ccc1C(=O)N1CCC(Cc2ccccc2)CC1, the Potency was “inactive”.
With CC1CN(S(=O)(=O)c2cccc3cnccc23)CCN1 (stereo not drawn) the Potency was “inactive”.
In the case of C[C@@H](CN1CCC(Cc2ccccc2)CC1)[C@@H](O)c1ccc(O)cc1, the Potency is reported as “inactive”.
CC1(C)CCC=[N+]1[O-] was tested, and the Potency was “inactive”.
In the case of OC[C@H]1O[C@@H](n2cnc3c(NC4CCCC4)ncnc32)[C@H](O)[C@@H]1O, the Potency is reported as “inactive”.
For COc1cc(C(O)CO)ccc1OS(=O)(=O)O (stereo not drawn), the Potency was “inactive”.
In the case of CC(=O)N[C@H](C(=O)O)C(C)(C)SN=O, the Potency is reported as “inactive”.
